# Assay results taken from PubChem BioAssay (EPA / NIEHS).
# Inconclusive results are not listed. Active and inactive are the calls of the source. How the source made its calls, unless noted: active means hit-call score of the fitted dose curve at least 0.9, where 1 is the maximum; inactive means score below 0.9.
# How the values were obtained:
# [1] = BSK_BT_PBMCCytotoxicity: PBMC Cytotoxicity Assessment in the BioMAP Diversity Plus: BT Assay (AID 2284225); conditions: primary human B cells with PBMC;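 further: PBMC viability measured by Alamar Blue dye reduction fluorescence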
# Procedure, shortened: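 Primary human co-culture of B cells and PBMC, pre-dosed 1 h then activated with SEB and TSST-1. Cytotoxicity is taken from Alamar Blue dye reduction, added for 6 h at the end of a 90 h incubation.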
# [2] = read-out: Secreted IgG (sIgG), gene 3500; assay: BSK_BT_sIgG: BioMAP Diversity Plus: BT Assay for Secreted IgG (sIgG) Biomarker Activity (AID 2284226); conditions: primary human B cells with PBMC
# Procedure, shortened: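 In this multiplexed co-culture system, ELISA quantifies sIgG 24 h post-treatment. Endpoint analysis uses positive fitting direction, DMSO negative control.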
# [3] = BSK_BT_Bcell_Proliferation: Viability Assessment in the BioMAP Diversity Plus: BT Assay for B cell Proliferation (AID 2284227); conditions: primary human B cells with PBMC
# Procedure, shortened: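 SRB-based protein staining (0.1% SRB after 10% TCA fixation, 560 nm) quantifies proliferation in human B cells co-cultured with PBMC, 72 h post-dosing, with signal gain scored relative to DMSO negative control.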
# [4] = read-out: Interleukin 6 (IL6), IL6 (gene 3569); assay: BSK_BT_xIL6: BioMAP Diversity Plus: BT Assay for Interleukin 6 (IL6) Biomarker Activity (AID 2284228); conditions: primary human B cells with PBMC
# Procedure, shortened: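 Secreted IL-6 in the primary human B cell plus PBMC system, measured by Luminex at 24 h post-chemical, DMSO as baseline. Alamar Blue viability: 75,000 cells/well, chemical 1 h before SEB/TSST-1 (20 ng/mL each), 90 h, then 6 h dye.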
# [5] = read-out: Tumor necrosis factor (Homo sapiens) (UniProt P01375); assay: BSK_BT_xTNFa: BioMAP Diversity Plus: BT Assay for Tumor necrosis factor alpha (TNF-alpha) Biomarker Activity (AID 2284230); conditions: primary human B cells with PBMC
# Procedure, shortened: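 Compounds were added to a B cell plus PBMC co-culture, and after 24 h secreted TNF-alpha was quantified with Luminex xMAP technology, with responses fitted upward from the DMSO control.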
# [6] = read-out: Vascular cell adhesion molecule 1 (VCAM1), VCAM1 (gene 7412); assay: BSK_MyoF_VCAM1: BioMAP Diversity Plus: MyoF Assay for Vascular cell adhesion molecule 1 (VCAM1) Biomarker Activity (AID 2284231); conditions: primary human lung fibroblasts
# Procedure, shortened: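 ELISA readout of VCAM-1 on human lung fibroblast cultures 24 hours after dosing, analyzed for signal gain relative to DMSO. Overt cytotoxicity was checked by sulforhodamine B total-protein staining in parallel cultures.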
# [7] = read-out: Collagen III, COL3A1 (gene 1281); assay: BSK_MyoF_CollagenIII: BioMAP Diversity Plus: MyoF Assay for Collagen III Biomarker Activity (AID 2284239); conditions: primary human lung fibroblasts
# Procedure, shortened: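 Collagen III biomarker quantified by ELISA in human lung fibroblast cultures 24 h after dosing. Activity fitted in the positive direction against DMSO as baseline.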
# [8] = TAMU_PeakParms_SingleDonor1434_QT: Texas A&M University (TAMU) 1.5-hr Human Induced Pluripotent Stem Cell (iPSC)-derived Cardiomyocytes Calcium (Ca+2) Flux Assay for Cardiotoxicity: QT (decay-rise ratio) (AID 2284235; active means hit-call score of the fitted dose curve at least 0.9, where 1 is the maximum)
# Procedure, shortened: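 Decay/rise ratio of calcium-flux fluorescence scored after 90 min exposure (37C) of donor 1434 iPSC cardiomyocytes to 0.2–100 uM (0.5% DMSO). Beat-cessation and severe-notch points removed; POD is EC05, a 5% rise over DMSO.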
# Sequence of Tumor necrosis factor (Homo sapiens) (P01375 whole entry, looked up): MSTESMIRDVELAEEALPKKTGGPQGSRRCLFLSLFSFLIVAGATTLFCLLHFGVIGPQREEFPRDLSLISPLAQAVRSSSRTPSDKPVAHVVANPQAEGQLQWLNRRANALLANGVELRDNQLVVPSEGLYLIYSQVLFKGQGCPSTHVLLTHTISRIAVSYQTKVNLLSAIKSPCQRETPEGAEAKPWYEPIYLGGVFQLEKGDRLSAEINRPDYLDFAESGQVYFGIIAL
smiles,measurement,setting,value
CC(C=O)Cc1ccc(C(C)(C)C)cc1 (stereo not drawn),outcome,[1],inactive
same,outcome,[2],inactive
same,outcome,[3],inactive
same,outcome,[4],inactive
same,outcome,[5],inactive
same,outcome,[6],inactive
same,outcome,[7],inactive
O=C1OC2(c3ccccc31)c1ccc(O)c(Br)c1Oc1c2ccc(O)c1Br,outcome,[1],inactive
same,outcome,[2],inactive
same,outcome,[3],inactive
same,outcome,[4],inactive
same,outcome,[5],inactive
same,outcome,[6],inactive
same,AC50,[7],20 µM (active)
CCC(C)c1cc([N+](=O)[O-])cc([N+](=O)[O-])c1OC(=O)OC(C)C (stereo not drawn),AC50,[1],20 µM (active)
same,AC50,[2],11.1 µM (active)
same,AC50,[3],26.7 µM (active)
same,AC50,[4],30.4 µM (active)
same,AC50,[5],33.5 µM (active)
same,AC50,[6],8.46 µM (active)
same,AC50,[7],11.5 µM (active)
CC(C)(C)CC(C)(C)c1ccc(OCCOCC[N+](C)(C)Cc2ccccc2)cc1,AC50,[1],8.02 µM (active)
same,AC50,[2],1.57 µM (active)
same,AC50,[3],5 µM (active)
same,outcome,[4],inactive
same,AC50,[5],5 µM (active)
same,AC50,[6],8.24 µM (active)
same,AC50,[7],7.02 µM (active)
CCN(CC)C(=O)N(CC)CC,outcome,[1],inactive
same,outcome,[2],inactive
same,outcome,[3],inactive
same,outcome,[4],inactive
same,outcome,[5],inactive
same,outcome,[6],inactive
same,outcome,[7],inactive
COc1cc(Cl)c(OC)cc1N,outcome,[1],inactive
same,outcome,[2],inactive
same,outcome,[3],inactive
same,outcome,[4],inactive
same,outcome,[5],inactive
same,outcome,[6],inactive
same,outcome,[7],inactive
CCCCCCCCCCCCCCCC(=O)OC/C=C(C)/C=C/C=C(C)/C=C/C1=C(C)CCCC1(C)C,outcome,[1],inactive
same,AC50,[2],20 µM (active)
same,outcome,[3],inactive
same,AC50,[4],31.2 µM (active)
same,outcome,[5],inactive
same,outcome,[6],inactive
same,outcome,[7],inactive
CCCCCC(C=O)=Cc1ccccc1,outcome,[1],inactive
same,AC50,[2],26.9 µM (active)
same,outcome,[3],inactive
same,outcome,[4],inactive
same,outcome,[5],inactive
same,AC50,[6],34.2 µM (active)
same,outcome,[7],inactive
C=C(C)C(=O)OCC(CC)(COC(=O)C(=C)C)COC(=O)C(=C)C,outcome,[1],inactive
same,AC50,[2],3.08 µM (active)
same,AC50,[3],25.5 µM (active)
same,AC50,[4],19.7 µM (active)
same,AC50,[5],19.7 µM (active)
same,AC50,[6],11.2 µM (active)
same,AC50,[7],29.3 µM (active)
Cc1cc(CCC(=O)OCCOCCOCCOC(=O)CCc2cc(C)c(O)c(C(C)(C)C)c2)cc(C(C)(C)C)c1O,outcome,[1],inactive
same,outcome,[2],inactive
same,outcome,[3],inactive
same,outcome,[4],inactive
same,outcome,[5],inactive
same,outcome,[6],inactive
same,outcome,[7],inactive
CN(C)C(=O)Nc1ccc(Oc2ccc(Cl)cc2)cc1,outcome,[1],inactive
same,AC50,[2],20 µM (active)
same,outcome,[3],inactive
same,outcome,[4],inactive
same,outcome,[5],inactive
same,outcome,[6],inactive
same,outcome,[7],inactive
CC(=O)c1c(C)c([N+](=O)[O-])c(C(C)(C)C)c([N+](=O)[O-])c1C,outcome,[1],inactive
same,AC50,[2],30.5 µM (active)
same,outcome,[3],inactive
same,outcome,[4],inactive
same,outcome,[5],inactive
same,outcome,[6],inactive
same,outcome,[7],inactive
CC(=O)Nc1ccc(C(=O)CCl)cc1,AC50,[1],5.36 µM (active)
same,AC50,[2],2.21 µM (active)
same,AC50,[3],5.39 µM (active)
same,AC50,[4],3.46 µM (active)
same,AC50,[5],8.47 µM (active)
same,AC50,[6],23.9 µM (active)
same,AC50,[7],20 µM (active)
CN(C)C(=S)SC(=S)N(C)C,AC50,[1],0.396 µM (active)
same,AC50,[2],0.244 µM (active)
same,AC50,[3],0.436 µM (active)
same,AC50,[4],0.6 µM (active)
same,AC50,[5],0.504 µM (active)
same,AC50,[6],35.5 µM (active)
same,AC50,[7],19.9 µM (active)
IC(I)I,outcome,[1],inactive
same,outcome,[2],inactive
same,outcome,[3],inactive
same,outcome,[4],inactive
same,outcome,[5],inactive
same,outcome,[6],inactive
same,outcome,[7],inactive
CC1(C)C2=CCCC(C)(C)[C@]23CC[C@H]1C3,outcome,[1],inactive
same,AC50,[2],20 µM (active)
same,outcome,[3],inactive
same,outcome,[4],inactive
same,outcome,[5],inactive
same,AC50,[6],31.9 µM (active)
same,AC50,[7],39 µM (active)
CC(C)NCC(O)COc1ccc(CC(N)=O)cc1 (stereo not drawn),outcome,[8],inactive
CN(c1nccc(=O)[nH]1)C1CCN(c2nc3ccccc3n2Cc2ccc(F)cc2)CC1,outcome,[1],inactive
same,AC50,[2],14.6 µM (active)
same,outcome,[3],inactive
same,outcome,[4],inactive
same,outcome,[5],inactive
same,AC50,[6],3.1 µM (active)
same,outcome,[7],inactive
c1ccc(Oc2ccccc2)cc1,outcome,[1],inactive
same,outcome,[2],inactive
same,outcome,[3],inactive
same,outcome,[4],inactive
same,outcome,[5],inactive
same,outcome,[6],inactive
same,outcome,[7],inactive
C1=CC2C3C=CC(C3)C2C1 (stereo not drawn),outcome,[1],inactive
same,outcome,[2],inactive
same,outcome,[3],inactive
same,outcome,[4],inactive
same,outcome,[5],inactive
same,outcome,[6],inactive
same,outcome,[7],inactive
C[C@@H]1CCN(C(=O)[C@H](CCCN=C(N)N)NS(=O)(=O)c2cccc3c2NC[C@H](C)C3)[C@@H](C(=O)O)C1,outcome,[1],inactive
same,outcome,[2],inactive
same,outcome,[3],inactive
same,outcome,[4],inactive
same,outcome,[5],inactive
same,outcome,[6],inactive
same,outcome,[7],inactive
c1ccc2cc(Nc3ccc(Nc4ccc5ccccc5c4)cc3)ccc2c1,outcome,[1],inactive
same,outcome,[2],inactive
same,outcome,[3],inactive
same,AC50,[4],1.12 µM (active)
same,outcome,[5],inactive
same,outcome,[6],inactive
same,AC50,[7],4.82 µM (active)
